Measurements reported in PubChem BioAssay (Tox21).
Inconclusive results are not listed. Unmarked numbers belong to inactive results. Active and inactive are the calls of the source. Calls follow the shape of the dose curve; as a rule, active = well fitted cell-killing curve with a large enough effect in the repeat runs; inconclusive = weak or mixed curves; inactive = flat fitted curve, though single readings scatter.
% is scaled to controls: 0 for no effect and ±100 for the full control effect; potency is read from the fitted curve at half-maximal effect.

Assay: qHTS assay to identify small molecule antagonists of the estrogen related receptor (ERR) signaling pathway from Tox21 library - cell viability counter screen (AID 1224834); also: nearly all actives have a fitted effect of over 30% in size
Details: ERR reporter cells viability, CellTiter-Fluor, 17.5 h; series mostly up to 92.4 µM; viability change, negative = cytotoxic: at the top concentration
Text: National Center for Advancing Translational Sciences [NCATS]
NIH Chemical Genomics Center [NCGC]
U.S. Environmental Protection Agency [EPA]
National Institutes of Environmental Health Sciences [NIEHS]
National Toxicology Program [NTP]
U.S. Food and Drug Administration [FDA]
Estrogen related receptors (ERRs), the first orphan nuclear receptors discovered, play an important role in the control of cellular energy metabolism. ERRs are required for high-energy production in response to the environmental challenges. ERR-alpha was also identified as an adverse marker for breast cancer progression; ERR-alpha-positive tumors have a poor prognosis. To screen and to identify environmental compounds that perturb the ERR signaling pathways could provide valuable information for potential therapeutic or preventive measures in the treatment of metabolic disease. To differentiate true ERR antagonists or agonist from cytotoxic substances, the assay is multiplexed with cell viability assay.
Tox21 Assay Protocol Summary:
The ERR cells were dispensed at 2,000 cells/5 ul/well in 1536-well white plates using a Multidrop dispenser. After the assay plates were incubated at a 37 C/5% CO2 incubator for 6 hours, 23 nL of compounds dissolved in DMSO, positive and negative controls or DMSO only was transferred to the assay plate by a pin tool. The plates were incubated at 37 C for 17.5 hours. 1 ul/well of CellTiter-Fluor reagent was added into the assay plates using a Flying Reagent Dispenser. After 30-minute incubation at 37 C/5% CO2, the fluorescence intensity in the plates was measured using a ViewLux plate reader.
With `C[C@@H]1C[C@H]2[C@@H]3CCC4=CC(=O)C=C[C@]4(C)[C@@]3(F)[C@@H](O)C[C@]2(C)[C@H]1C(=O)CO` the “viability change, negative = cytotoxic” value was 1.01% [at 42.5 µM]. With `CN1CCCN=C1/C=C/c1cccs1` the “viability change, negative = cytotoxic” value was 4.91% [at 42.5 µM]. For `C/C(=N/NC(=O)c1ccncc1)C(=O)O`, the “viability change, negative = cytotoxic” value was 7.49% [at 42.5 µM]. With `O=S1OCCO1` the “viability change, negative = cytotoxic” value was 3.97%. With `CCCCC(CC)CNCC(CC)CCCC` (stereo not given) the “viability change, negative = cytotoxic” value was 3.8%. With `O=C1NCCN1` the “viability change, negative = cytotoxic” value was 4.63%. For `CC(N)CN` (stereo not given), the “viability change, negative = cytotoxic” value was 16.4%. For `CC(C)CCCCCCOC(=O)CCCCC(=O)OCCCCCCC(C)C`, the “viability change, negative = cytotoxic” value was 3.27%. For `CC(=O)Nc1ccc(N)cc1`, the “viability change, negative = cytotoxic” value was -0.963%. In the case of `CCCCCCCCCCCCCCCCBr`, the viability change, negative = cytotoxic is reported as 0.749% [at 19 µM]. With `CC(C)C(=O)O` the “viability change, negative = cytotoxic” value was -0.893%. In the case of `NC(=O)Cn1c(=O)cc(CCN2CCN(c3nccc4sccc34)CC2)c2ccc(F)cc21`, the Potency is reported as 48.6 µM (active). For `CCN(CC)CCNC(=O)c1ccc(NC(C)=O)cc1`, the “viability change, negative = cytotoxic” value was 4.71% [at 42.5 µM]. For `O=C(N/N=C/c1ccc([N+](=O)[O-])o1)c1ccc(O)cc1`, the Potency was 13.3 µM (active). For `CC(=O)[C@H]1CC[C@H]2[C@@H]3C[C@H](C)C4=CC(=O)CC[C@]4(C)[C@H]3[C@@H](O)C[C@]12C`, the “viability change, negative = cytotoxic” value was -11.6% [at 42.5 µM]. With `CCCCCCCCCCCC[N+](C)(C)CCCS(=O)(=O)[O-]` the “viability change, negative = cytotoxic” value was -8.65%. In the case of `Cc1ccc(Nc2nccc(N(C)c3ccc4c(C)n(C)nc4c3)n2)cc1S(N)(=O)=O`, the Potency is reported as 29.8 µM (active). For `N#C/C(=C1\SCC(c2ccccc2Cl)S1)n1ccnc1` (stereo not given), the “viability change, negative = cytotoxic” value was -0.278% [at 42.5 µM]. With `CO[C@H]1O[C@H](CO)[C@@H](O)[C@H](O)[C@H]1O` the “viability change, negative = cytotoxic” value was -0.487%. In the case of `CN1C(=O)CC(C)(c2ccccc2)C1=O` (stereo not given), the “viability change, negative = cytotoxic” value is reported as 1.34% [at 42.5 µM]. With `CCCCCCOC(=O)CCCCCCCC(=O)OCCCCCC` the “viability change, negative = cytotoxic” value was 4.54%. In the case of `O=Cc1c(Cl)cccc1Cl`, the “viability change, negative = cytotoxic” value is reported as 0.399%. With `Nc1ccc(S(=O)(=O)O)c(N)c1` the “viability change, negative = cytotoxic” value was 3.59%. In the case of `OCC1CC=CCC1` (stereo not given), the “viability change, negative = cytotoxic” value is reported as 0.812%. For `COc1ccc(CCC(=O)c2c(O)cc(O[C@@H]3O[C@H](CO)[C@@H](O)[C@H](O)[C@H]3O[C@@H]3O[C@@H](C)[C@H](O)[C@@H](O)[C@H]3O)cc2O)cc1O`, the “viability change, negative = cytotoxic” value was 3.08%. In the case of `O=C(O)c1ccccc1NCCc1ccccc1`, the “viability change, negative = cytotoxic” value is reported as 0.456% [at 42.5 µM]. With `Cc1ccccc1N1C(=O)c2cc(S(N)(=O)=O)c(Cl)cc2NC1C` (stereo not given) the “viability change, negative = cytotoxic” value was 0.0148% [at 42.5 µM]. In the case of `COC(=O)CC(=O)C(C)(C)C`, the “viability change, negative = cytotoxic” value is reported as -1.2%. In the case of `Cc1cnc(C)c(C)n1`, the “viability change, negative = cytotoxic” value is reported as 0.247%. With `C[N+]1(C)CCC(=C(c2ccccc2)c2ccccc2)CC1` the “viability change, negative = cytotoxic” value was 2.54% [at 42.5 µM]. For `N#C[C@@H]1C[C@@H]2C[C@@H]2N1C(=O)[C@@H](N)C12CC3CC(CC(O)(C3)C1)C2`, the “viability change, negative = cytotoxic” value was 4.78% [at 42.5 µM]. In the case of `C=C(C)C(=O)OCCOC(=O)CC(C)=O`, the “viability change, negative = cytotoxic” value is reported as 0.457%. In the case of `CCOC(=N)CC(=O)OCC`, the “viability change, negative = cytotoxic” value is reported as 0.847%. In the case of `O=C(Nc1ccc([N+](=O)[O-])cc1)Nc1ccc([N+](=O)[O-])cc1`, the “viability change, negative = cytotoxic” value is reported as -3.26% [at 42.5 µM]. In the case of `CNC(=O)N(c1ccccc1)c1ccccc1`, the “viability change, negative = cytotoxic” value is reported as 1.07%. For `CC1=CC(O)CC(C)(C)C1` (stereo not given), the “viability change, negative = cytotoxic” value was -1.4%. For `CCCCCCCCCOC(C)=O`, the “viability change, negative = cytotoxic” value was 2.76%. With `CCC(=O)OC/C=C/c1ccccc1` the Potency was “inactive”. With `CCCCC(CC)C(=O)OCCOCCOCCOCCOC(=O)C(CC)CCCC` (stereo not given) the “viability change, negative = cytotoxic” value was -5.48%. With `O=C(CS)OCCOC(=O)CS` the “viability change, negative = cytotoxic” value was -4.54%.
